Measurements as given in the supplement of paper PMC8728848.
Only a selection was taken, and the strongest signals are over-represented in it overall.

How the values were obtained:
Experiment in all cases: glycan array binding signal (z-score within array); higher = stronger binding
Conditions in all cases: glycan notation: IUPAC condensed, linker removed
[1] = biological target: Fuc(a1-2)Gal(b1-3)GalNAc(a1-3)[Fuc(a1-2)]Gal(b1-4)Glc
Summary of the method: (§1)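 The binding signal is a Z-score computed within each array and averaged over linkers. Arrays of the same protein sequence at different concentrations or buffers were also averaged together. Data originate from 3228 arrays in the Consortium for Functional Glycomics database, kept only where the protein sequence was available.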

[2] = biological target: Fuc(a1-2)Gal(b1-3)[Fuc(a1-4)]GlcNAc
Summary of the method: as §1

Fuc(a1-2)Gal(b1-4)Glc6S = biological target: Fuc(a1-2)Gal(b1-4)Glc6S
Summary of the method: as §1

[3] = biological target: Fuc(a1-2)Gal(b1-4)GlcNAc(b1-2)Man(a1-3)[Fuc(a1-2)Gal(b1-4)GlcNAc(b1-2)Man(a1-6)]Man(b1-4)GlcNAc(b1-4)[Fuc(a1-6)]GlcNAc
Summary of the method: as §1

[4] = biological target: Fuc(a1-2)Gal(b1-4)GlcNAc(b1-6)GalNAc
Summary of the method: as §1

[5] = biological target: Fuc(a1-2)Gal(b1-4)[Fuc(a1-3)]GlcNAc
Summary of the method: as §1

[6] = biological target: Fuc(a1-2)Gal6S(b1-3)GlcNAc6S
Summary of the method: as §1

Fuc(a1-2)Gal6S(b1-4)Glc = biological target: Fuc(a1-2)Gal6S(b1-4)Glc
Summary of the method: as §1

[7] = biological target: Fuc(a1-2)[Gal(a1-3)]Gal(b1-3)GalNAc
Summary of the method: as §1

[8] = biological target: Fuc(a1-2)[Gal(a1-3)]Gal(b1-3)GlcNAc(b1-2)Man(a1-3)[Fuc(a1-2)[Gal(a1-3)]Gal(b1-3)GlcNAc(b1-2)Man(a1-6)]Man(b1-4)GlcNAc(b1-4)GlcNAc
Summary of the method: as §1

[9] = biological target: Fuc(a1-2)[Gal(a1-3)]Gal(b1-3)GlcNAc(b1-2)Man(a1-3)[Fuc(a1-2)[Gal(a1-3)]Gal(b1-3)GlcNAc(b1-2)Man(a1-6)]Man(b1-4)GlcNAc(b1-4)[Fuc(a1-6)]GlcNAc
Summary of the method: as §1

[10] = biological target: Fuc(a1-2)[Gal(a1-3)]Gal(b1-4)GlcNAc(b1-2)Man
Summary of the method: as §1

[11] = biological target: Fuc(a1-3)[Gal(b1-4)]GlcNAc(b1-2)Man(a1-3)[Fuc(a1-3)[Gal(b1-4)]GlcNAc(b1-2)Man(a1-6)]Man(b1-4)GlcNAc(b1-4)GlcNAc
Summary of the method: as §1

[12] = biological target: Fuc(a1-3)[Gal(b1-4)]GlcNAc(b1-3)Gal(b1-4)[Fuc(a1-3)]GlcNAc(b1-3)Gal(b1-4)[Fuc(a1-3)]GlcNAc
Summary of the method: as §1

[13] = biological target: Fuc(a1-3)[Gal3S(b1-4)]Glc
Summary of the method: as §1

[14] = biological target: Gal(a1-3)Gal(b1-3)[Fuc(a1-4)]GlcNAc(b1-2)Man(a1-3)[Gal(a1-3)Gal(b1-3)[Fuc(a1-4)]GlcNAc(b1-2)Man(a1-6)]Man(b1-4)GlcNAc(b1-4)GlcNAc
Summary of the method: as §1

[15] = biological target: Gal(a1-3)Gal(b1-4)GlcNAc(b1-2)Man
Summary of the method: as §1

[16] = biological target: Gal(a1-3)Gal(b1-4)GlcNAc(b1-6)GalNAc
Summary of the method: as §1

[17] = biological target: Gal(b1-3)GlcNAc(a1-6)Gal(b1-4)GlcNAc
Summary of the method: as §1

[18] = biological target: Gal(b1-3)GlcNAc(b1-2)[Gal(b1-3)GlcNAc(b1-6)]Man(a1-6)[Gal(b1-3)GlcNAc(b1-2)Man(a1-3)]Man(b1-4)GlcNAc(b1-4)GlcNAc
Summary of the method: as §1

[19] = biological target: Gal(b1-3)GlcNAc(b1-3)Gal(b1-4)GlcNAc(b1-2)[Gal(b1-3)GlcNAc(b1-3)Gal(b1-4)GlcNAc(b1-6)]Man(a1-6)[Gal(b1-3)GlcNAc(b1-3)Gal(b1-4)GlcNAc(b1-2)Man(a1-3)]Man(b1-4)GlcNAc(b1-4)[Fuc(a1-6)]GlcNAc
Summary of the method: as §1

[20] = biological target: Gal(b1-3)GlcNAc(b1-3)Gal(b1-4)GlcNAc(b1-3)Gal(b1-4)GlcNAc(b1-2)[Gal(b1-3)GlcNAc(b1-3)Gal(b1-4)GlcNAc(b1-3)Gal(b1-4)GlcNAc(b1-6)]Man(a1-6)[Gal(b1-3)GlcNAc(b1-3)Gal(b1-4)GlcNAc(b1-3)Gal(b1-4)GlcNAc(b1-2)Man(a1-3)]Man(b1-4)GlcNAc(b1-4)[Fuc(a1-6)]GlcNAc
Summary of the method: as §1

[21] = biological target: Gal(b1-3)[Neu5Ac(a2-6)]GlcNAc(b1-4)Gal(b1-4)Glc
Summary of the method: as §1

Gal(b1-4)Gal = biological target: Gal(b1-4)Gal
Summary of the method: as §1

[22] = biological target: Gal(b1-4)GalNAc(a1-3)[Fuc(a1-2)]Gal(b1-4)GlcNAc
Summary of the method: as §1

[23] = biological target: Gal(b1-4)GlcNAc(b1-2)Man(a1-3)[Man(a1-6)]Man(b1-4)GlcNAc(b1-4)GlcNAc
Summary of the method: as §1

[24] = biological target: Gal(b1-4)GlcNAc(b1-2)[Gal(b1-4)GlcNAc(b1-4)]Man(a1-3)[Gal(b1-4)GlcNAc(b1-2)Man(a1-6)]Man(b1-4)GlcNAc(b1-4)GlcNAc
Summary of the method: as §1

[25] = biological target: Gal(b1-4)GlcNAc(b1-2)[Gal(b1-4)GlcNAc(b1-4)]Man(a1-3)[GlcNAc(b1-4)][Gal(b1-4)GlcNAc(b1-2)[Gal(b1-4)GlcNAc(b1-6)]Man(a1-6)]Man(b1-4)GlcNAc(b1-4)GlcNAc
Summary of the method: as §1

[26] = biological target: Gal(b1-4)GlcNAc(b1-2)[Gal(b1-4)GlcNAc(b1-6)]Man(a1-6)[Gal(b1-4)GlcNAc(b1-2)Man(a1-3)]Man(b1-4)GlcNAc(b1-4)GlcNAc
Summary of the method: as §1

[27] = biological target: Gal(b1-4)GlcNAc(b1-3)Gal(b1-4)GlcNAc(b1-2)[Gal(b1-4)GlcNAc(b1-3)Gal(b1-4)GlcNAc(b1-6)]Man(a1-6)[Gal(b1-4)GlcNAc(b1-3)Gal(b1-4)GlcNAc(b1-2)Man(a1-3)]Man(b1-4)GlcNAc(b1-4)GlcNAc
Summary of the method: as §1

B1: Mermaid1 (Stilbonema majum) (protein)
chain: MGSSHHHHHHSSGLVPRGSHMAASGWLRSPQGTVVKLYRRSLSWSKADEFCKDVDGRLVVDRTADMHLFLIKNVLKEKKSRVWVGLRRTAPHSRTWIWSDGTRQNEDDLDANLWLRDEPNDAAGEEECALFMYSPWEKAWGLNDYLCRGGCRSYQFICEKWIR
glycan array binding signal (z-score) [1]: -0.132 | glycan array binding signal (z-score) [2]: -0.578 | glycan array binding signal (z-score) (Fuc(a1-2)Gal(b1-4)Glc6S): 2.97 | glycan array binding signal (z-score) [3]: 3.06 | glycan array binding signal (z-score) [4]: -0.219 | glycan array binding signal (z-score) [5]: 0 | glycan array binding signal (z-score) [6]: 1.58 | glycan array binding signal (z-score) (Fuc(a1-2)Gal6S(b1-4)Glc): -0.65 | glycan array binding signal (z-score) [7]: 3.08 | glycan array binding signal (z-score) [8]: -0.403 | glycan array binding signal (z-score) [9]: -0.259 | glycan array binding signal (z-score) [10]: -0.732 | glycan array binding signal (z-score) [11]: -0.717 | glycan array binding signal (z-score) [12]: -0.381 | glycan array binding signal (z-score) [13]: 0.419 | glycan array binding signal (z-score) [14]: 2.49 | glycan array binding signal (z-score) [15]: -0.331 | glycan array binding signal (z-score) [16]: -0.176 | glycan array binding signal (z-score) [17]: 0.067 | glycan array binding signal (z-score) [18]: -0.787 | glycan array binding signal (z-score) [19]: 4.98 | glycan array binding signal (z-score) [20]: 6.8 | glycan array binding signal (z-score) [21]: -0.953 | glycan array binding signal (z-score) (Gal(b1-4)Gal): 3.2 | glycan array binding signal (z-score) [22]: 1.62 | glycan array binding signal (z-score) [23]: 2.41 | glycan array binding signal (z-score) [24]: 0.823 | glycan array binding signal (z-score) [25]: -1.01 | glycan array binding signal (z-score) [26]: -0.567 | glycan array binding signal (z-score) [27]: 4.04
